High-throughput results from PubChem.
TIM10 inh: inhibits growth of TIM10 yeast strain. actives 1.4% (n = 330,000). S. cerevisiae TIM10 strain growth, BacTiter-Glo luminescence, 24 h. inhibition, % at 10 µM;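 active = inhibition of 40% or more at the single tested concentration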;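 note: wild-type TIM10 isogenic control strain grown at permissive 25 °C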
Calb FLC: affects C. albicans growth with fluconazole | C. albicans CaCi-2 (fluconazole-resistant clinical isolate) + fluconazole, Alamar Blue growth, 48 h | growth inhibition, % (test concentration not listed) | actives 0.57% (n = 300,000) | AID 1979;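 active = growth inhibition above about 58% in most replicates, limit read from the data, passing the limit was not always enough; inconclusive = exactly half the replicates above a set limit; inactive = most replicates below a set limit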;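 note: all wells also contain fluconazole at 8 µg/ml as a sub-toxic cotreatment; 0% = median of DMSO wells and 100% = median of geldanamycin control wells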
tim23-1 inh: growth inhibitors of tim23-1 mutant yeast. S. cerevisiae tim23-1 growth, BacTiter-Glo luminescence, 24 h. inhibition, % at 20 µM. actives 1.3% (n = 330,000). AID 463212;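 active = growth inhibition of the mutant yeast at or above 50%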;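 note: temperature-sensitive mutant grown at 25 °C; plate controls were DMSO-treated mutant yeast for no effect and medium wells lacking yeast for full effect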
SKKanGAS inh: blocks kanamycin growth of S. pyogenes SKKanGAS strain; BacTiter-Glo, 6 h; inhibition, % at 7.5 µM; actives 1.3% (n = 300,000); AID 1662;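 active = mean replicate score, as percent of positive control median, at least 50; inconclusive = mean below 50 but one replicate at or above 50; inactive = mean and every replicate below 50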;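 note: strain carries kanamycin resistance gene driven by streptokinase promoter and grows in 40 µg/ml kanamycin; loss of luminescence reflects streptokinase promoter inhibition or plain growth inhibition; 0% = median of DMSO wells and 100% = positive control at its reference dose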
PfHsp90 set2: growth inhibition of yeast expressing Plasmodium Hsp90; actives 0.32% (n = 310,000); inhibition, % at 9.4 µM; S. cerevisiae expressing PfHsp90, BacTiter-Glo ATP, 48 h; yeast lacking PDR1 and PDR3 efflux regulators;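 active = every replicate shows inhibition above about 80%, whatever the replicate mean, limit read from the data; inconclusive = mean inhibition reaches the set limit but some replicate falls short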;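 note: 0% = DMSO neutral controls and 100% = 20 µM radicicol positive controls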
tim10-1 inh: growth inhibitors of tim10-1 mutant yeast | S. cerevisiae tim10-1 ts strain growth, BacTiter-Glo, 24 h | inhibition, % at 20 µM | actives 2.2% (n = 330,000);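 active = inhibition of at least 40%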;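 note: mutant grown at 25 °C; 0% = DMSO wells with yeast and 100% = wells holding no yeast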
The depositor's hits bear a star; ? = inconclusive; nt = not tested or not shown. Most compounds without a hit are left out; they make up all but 4.7% or so of the library.

SMILES | TIM10 inh | Calb FLC | tim23-1 inh | SKKanGAS inh | PfHsp90 set2 | tim10-1 inh
COc1ccccc1Oc1ccc(S(=O)(=O)N2CCCCC2)cc1NC(=O)CCNC(C)=O | -2 | -2 | -3 | 7 | -8 | -16
COc1ccc(-n2ncc3c2CC(C)(C)CC3NC(=O)c2ocnc2C)cc1 (stereo unspecified) | -5 | -2 | 5 | -3 | -5 | 11
CCCCNc1c(-c2ccc(SC3CCCCC3)cc2)nc2ccccn12 | 5 | 12 | 22 | 71* | 36 | 17
N=C1S/C(=C\c2ccco2)C(=O)N1c1nccs1 | 21 | 0 | 8 | 81* | -84 | -12
Cc1cc(C)cc(NC(=O)CC2Oc3ccc(C)cc3NC2=O)c1 (stereo unspecified) | -2 | -4 | -10 | 6 | -33 | -18
COc1ccc(CN2CSC(=S)N(Cc3ccc(OC)cc3)C2)cc1 | 21 | -6 | 26 | -5 | -18 | 28
C[C@@H]1Cc2c(O)c(O)cc(O)c2C(=O)O1 | -6 | 1 | -5 | -1 | -13 | -11
Cc1cc(C(=O)NNC(=S)NC(C)c2ccccc2)c2ccccc2n1 (stereo unspecified) | 17 | 104* | 19 | 6 | -27 | 33
CCCCCCSc1ccc([C@H]2N[C@@](C)(C(=O)OC)[C@H]3C(=O)N(CC)C(=O)[C@@H]23)cc1 | 33 | -4 | 38 | 7 | 26 | 33
O=C1OC(c2ccccc2)(c2ccc3cc(O)ccc3c2)c2ccccc21 (stereo unspecified) | nt | nt | nt | nt | 113* | nt
COc1cccc(C(C(=O)NC2CCCC2)N(C(=O)c2ccco2)c2ccc(-n3cnnn3)c(C)c2)c1OC (stereo unspecified) | -5 | 92* | 9 | 4 | -8 | 9
COc1nc(N(C)C)nc(N(OC)S(=O)(=O)c2ccccc2Cl)n1 | 20 | -3 | 21 | 12 | nt | 22
O=[N+]([O-])c1ccc(N2CCN(c3ccccn3)CC2)c(Cl)c1 | -83 | -1 | 30 | 12 | 8 | 9
Cc1ccc(C)c(C(=O)Nc2nc3ccccc3[nH]2)c1 | -10 | -11 | 12 | 7 | -30 | -17
CCCCC(=O)NC(=S)Nc1cccc(NC(=O)c2ccco2)c1 | 26 | 89* | 36 | 7 | -7 | 18
Cn1c(SCC(=O)N/N=C/c2cc([N+](=O)[O-])ccc2O)nnc1-c1ccccc1 | 10 | -4 | -21 | 93* | 24 | 4
COC(=O)c1ccc(N2C(=O)CC(N(C)Cc3ccccc3)C2=O)cc1 (stereo unspecified) | 38 | nt | 22 | -7 | 104* | 11
N#Cc1c(NC(=S)NC(=O)C2CCCC2)sc2c1CCCCC2 | 23 | -5 | 16 | 76* | 1 | 26
COc1ccc(-c2c(-c3cc(OC)cc(OC)c3)n(C)c3ccc(-c4ccc5[nH]ccc5c4)cc23)cc1 | -7 | nt | 14 | nt | -7 | 22
CN1CCc2c(sc(NC(=O)c3cc4cc([N+](=O)[O-])ccc4s3)c2C(N)=O)C1 | nt | 97* | nt | 11 | nt | nt
Nc1sc(-c2ccccc2)cc1C(=O)N/N=C/c1ccc(Cl)cc1 | 3 | 0 | -5 | 95* | -1 | 33
CC(C)CNC(=O)c1ccccc1C(=O)NC1(C(=O)NCC(C)C)CCCC1 | nt | nt | nt | nt | -9 | nt
Cc1ccc(OC/C(O)=C(\C#N)c2nc3ccccc3s2)cc1 | 10 | 53 | 0 | 57* | 9 | -4
COc1cccc(-c2nnc(NC(=O)c3ccc4ncsc4c3)o2)c1 | 24 | 107* | 10 | 69* | -57 | 21
N/C(=N\N=C/c1ccc(Br)cc1)N/N=C\c1ccc(Br)cc1 | 32 | -20 | -10 | ? | -2 | -15
SMILES | TIM10 inh | Calb FLC | tim23-1 inh | SKKanGAS inh | PfHsp90 set2 | tim10-1 inh
COc1ccc(C)cc1NS(=O)(=O)c1ccccc1 | nt | nt | nt | nt | -14 | nt
O=C1N=c2ccccc2=C1c1c(O)n(-c2cccc(F)c2)[nH]c1=O | nt | -4 | nt | 6 | 17 | nt
COc1ccc(C(=O)/C=C/c2ccc(O)cc2)c(O)c1CC=C(C)C | 6 | 3 | 34 | 89* | 33 | 23
Cc1ccc(C(=O)n2c3ccccc3c3ccccc32)cc1 | 4 | 3 | 21 | 67* | nt | 0
COc1ccc(C2CC(=O)c3cnc(N4CCN(Cc5ccccc5)CC4)nc3C2)cc1 (stereo unspecified) | 20 | 42 | 20 | 56* | -12 | 33
COc1ccc(NC(=O)c2c[nH]n3c(=O)cc(C4CCN(C(=O)OC(C)(C)C)CC4)nc23)cc1Cl | 5 | 8 | 13 | 52* | -5 | 8
CC1C(=O)NN=C1C(=O)N/N=C\C(Br)=C\c1ccccc1 (stereo unspecified) | 29 | -19 | 34 | -17 | 13 | 29
Cc1ccc2c(c1)COc1c3ccc(C(=O)N4CCCCC4)cc3nn1-2 | 21 | -9 | 27 | 2 | -10 | 23
COc1ccc(CCNC(=O)CNC(=O)Cn2ccc3ccccc3c2=O)cc1OC | -20 | -4 | 0 | 1 | -10 | 9
O=C(CN1C(=O)COc2ccc(S(=O)(=O)N3CCCCC3)cc21)NCc1ccc(F)cc1 | 2 | 0 | 12 | 103* | -13 | -3
O=C(Nc1cccc(C(F)(F)F)c1)c1cccnc1N1CCN(CCO)CC1 | -7 | -2 | 11 | -7 | 6 | 10
Oc1c(N=NC(=S)Nc2ccccc2F)c2ccccc2n1Cc1ccc(F)cc1 | 31 | 49 | 19 | 66* | -37 | 19
C/C(CC(=O)Nc1ccc(Cl)c(C(F)(F)F)c1)=N\NC(=O)c1cc2ccccc2cc1O | 20 | 3 | 39 | 95* | -5 | 38
C/C(=N\NC(=O)C1COc2ccccc2O1)c1cc2ccccc2o1 (stereo unspecified) | 4 | -9 | 0 | -5 | 10 | 9
CCOC(=O)c1ccc(N2C(=O)CC(N3CCC(O)(c4ccc(Cl)cc4)CC3)C2=O)cc1 (stereo unspecified) | 34 | -6 | 25 | 5 | 101* | 29
COc1cc(C(=S)N2CCOCC2)ccc1OC(=O)c1cc([N+](=O)[O-])cc([N+](=O)[O-])c1 | 22 | 23 | 26 | -4 | -1 | 40
CCCc1cc(C(=O)N/N=C/c2cccn2C)cs1 | 0 | -32 | 43 | 2 | -11 | -7
CC(=O)Nc1nnc(C2=COCCO2)o1 | -6 | 13 | 7 | -2 | nt | 3
COc1ccc(CNC(=O)COC(=O)c2ccc(Br)o2)cc1 | 4 | nt | 21 | nt | 3 | 5
COc1cc2ccccc2cc1C(=O)NC(=S)Nc1ccc(C(=O)O)cc1 | -47 | -6 | 22 | 54* | 3 | -9
